Screen size: about 16,000 compounds; about 4,000 (25%) were called active. About 26% were inconclusive and are not listed. Calls follow the shape of the dose curve; as a rule, active = well fitted curve in the direction sought with a large enough effect; inconclusive = small, poorly fitted or top-dose-only effect, or effect the other way; inactive = no such curve, though single readings can be large or run the other way. Not all results are given here.
The compounds below were run against Cytochrome P450 2C9 (Homo sapiens) (UniProt P11712) (assay: Cytochrome panel assay with activity outcomes). Details: recombinant CYP, pro-luciferin dealkylation, luminescence, p450-cyp2c9; series mostly up to 57.1 µM.
Chain of Cytochrome P450 2C9 (Homo sapiens) (P11712 whole entry, looked up): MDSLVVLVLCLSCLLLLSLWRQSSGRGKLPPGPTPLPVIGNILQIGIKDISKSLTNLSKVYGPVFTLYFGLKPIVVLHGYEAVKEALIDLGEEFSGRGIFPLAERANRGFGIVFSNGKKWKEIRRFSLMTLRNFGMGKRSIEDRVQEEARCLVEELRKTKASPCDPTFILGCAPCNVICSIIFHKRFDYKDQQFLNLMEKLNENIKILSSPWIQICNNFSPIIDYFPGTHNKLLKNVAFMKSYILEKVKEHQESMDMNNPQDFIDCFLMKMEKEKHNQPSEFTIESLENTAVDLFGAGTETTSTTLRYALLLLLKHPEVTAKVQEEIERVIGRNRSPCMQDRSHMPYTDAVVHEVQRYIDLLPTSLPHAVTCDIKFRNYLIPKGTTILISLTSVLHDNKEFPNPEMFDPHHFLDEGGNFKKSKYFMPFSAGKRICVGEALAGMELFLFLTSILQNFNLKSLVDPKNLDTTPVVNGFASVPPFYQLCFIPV
For `c1ccc2c(N3CCNCC3)cccc2c1`, the activity, negative = inhibition was “inactive”. With `O=c1oc(Cl)c(Cl)c2ccccc12` the AC50 was 15.8 µM (active). With `CCCN1CCC[C@@H]2Cc3[nH]ncc3C[C@H]21` the activity, negative = inhibition was “inactive”. For `CCN1CCN(Cc2cc(OC)c(OC)cc2[N+](=O)[O-])CC1`, the activity, negative = inhibition was “inactive”. For `CN1[C@@H]2CC[C@H]1CC(O[C@@H](c1ccccc1)c1ccc(Cl)cc1)C2` (stereo partly specified), the activity, negative = inhibition was “inactive”. For `c1ccc(CN2CCN(Cc3ccc4c(c3)OCCO4)CC2)cc1`, the activity, negative = inhibition was “inactive”. In the case of `COc1cc2c(cc1OC)[C@@]13CCN4CC5=CCO[C@H](CC(=O)O)[C@@H]([C@H]1N2)[C@H]5C[C@H]43`, the activity, negative = inhibition is reported as -2.18% [at 11.4 µM] (inactive). In the case of `C[C@H](CN(C)C)C(C#N)(c1ccccc1)c1ccccc1`, the activity, negative = inhibition is reported as -0.348% [at 11.4 µM] (inactive). For `C[C@@]12CC(=O)[C@H]3[C@@H](CCC4=CC(=O)CC[C@]43C)[C@H]1CCC2=O`, the activity, negative = inhibition was “inactive”. `O=c1[nH]c2ccccc2n1C1CCN(CCCC(c2ccc(F)cc2)c2ccc(F)cc2)CC1` was tested, and the activity, negative = inhibition was “inactive”. In the case of `C[C@@]12CC[C@H](O)C[C@@H]1CC[C@H]1[C@@H]2C[C@@H](O)[C@]2(C)[C@@H](C3=CC(=O)OC3)CC[C@]12O`, the activity, negative = inhibition is reported as 4.33% [at 25.6 µM] (inactive). For `O=C(NC1CCCCC1)NC1CC2CCC(C1)N2Cc1nnnn1Cc1ccc2c(c1)OCO2` (stereo unspecified), the AC50 was 14.1 µM (active). For `C=C(C)[C@H]1CC[C@]2(C(=O)O)CC[C@]3(C)[C@@H](CC[C@H]4[C@@]5(C)CC[C@@H](O)C(C)(C)[C@@H]5CC[C@@]43C)[C@H]12`, the activity, negative = inhibition was “inactive”. In the case of `S=C(S)N1CCCC1`, the AC50 is reported as 20 µM (active). For `CCC1(CCSC(=N)N)C(=O)NC(=O)NC1=O`, the activity, negative = inhibition was 12.6% [at 11.4 µM] (inactive). For `C[C@]12N[C@@H](Cc3ccccc31)c1ccccc12`, the activity, negative = inhibition was “inactive”. `C=CCN1CCC2(C)c3cc(O)ccc3C[C@H]1[C@H]2C` was tested, and the activity, negative = inhibition was “inactive”. With `CCC[C@@](C)(COC(N)=O)COC(=O)NC(C)C` the activity, negative = inhibition was “inactive”. For `CCN1CCC2(CC1)NC(CO)(CO)CO2`, the activity, negative = inhibition was “inactive”. `O=C1c2cc([N+](=O)[O-])ccc2-c2ccc3c4ccc5c6c(ccc(c7ccc1c2c73)c64)C(=O)c1cc([N+](=O)[O-])ccc1-5` was tested, and the activity, negative = inhibition was -26.9% [at 11.4 µM] (inactive). With `C[As+](C)(c1ccc(Br)c([N+](=O)[O-])c1)c1ccc(Br)c([N+](=O)[O-])c1.O=[N+]([O-])O` the activity, negative = inhibition was 1.81% [at 11.4 µM] (inactive). For `COc1ccc2c(c1OC)CN1CCc3cc4c(cc3[C@H]1C2)OCO4`, the activity, negative = inhibition was “inactive”. For `CN(C)Cc1c[nH]c2ccccc12`, the activity, negative = inhibition was “inactive”. `O=C(O)C(C(=O)O)P(=S)(S)c1ccccc1` (stereo unspecified) was tested, and the activity, negative = inhibition was 4.02% [at 11.4 µM] (inactive). `C[N+]12CCC(CC1)[C@@H](OC(=O)C(O)(c1ccccc1)c1ccccc1)C2` was tested, and the activity, negative = inhibition was “inactive”. For `CN1CCc2cc3c(cc2[C@@H]1[C@@H]1OC(=O)c2c1ccc1c2OCO1)OCO3`, the activity, negative = inhibition was “inactive”. For `C[N+]1(C)CCc2cc3c(cc2[C@@H]1[C@@H]1OC(=O)c2c1ccc1c2OCO1)OCO3`, the activity, negative = inhibition was “inactive”. For `O=C1NCN(c2ccccc2)C12CCN(CCCOc1ccc(F)cc1)CC2`, the activity, negative = inhibition was “inactive”. `COc1cc2c(cc1O)[C@H]1Cc3ccc(OC)c(O)c3CN1CC2` was tested, and the activity, negative = inhibition was “inactive”. For `CC(C)N(CC[C@@](C(N)=O)(c1ccccc1)c1ccccn1)C(C)C`, the activity, negative = inhibition was “inactive”. For `CCCN(CCC)[C@@H]1CCc2cccc(O)c2C1`, the activity, negative = inhibition was “inactive”. For `O=C(O)[C@H]1[C@H](C(=O)O)[C@H]2CC[C@@H]1O2`, the activity, negative = inhibition was “inactive”. With `Cc1ccccc1-c1nc(CS(=O)CC(=O)N2CCC3(CC2)OCCO3)c(C)o1` (stereo unspecified) the AC50 was 5.01 µM (active). With `C[C@H](NC(C)(C)C)C(=O)c1cccc(Cl)c1` the activity, negative = inhibition was “inactive”. With `CCN1C[C@@]2(COC)[C@H]3[C@@H](OC)[C@H]4C1[C@@]3([C@H](OC)C[C@@H]2O)[C@H]1C[C@@]2(O)[C@@H](OC(=O)c3ccccc3)[C@@H]1[C@@]4(OC(C)=O)[C@H](O)[C@@H]2OC` the activity, negative = inhibition was 5.31% [at 25.6 µM] (inactive). `Cc1ccc(C2(c3ccc(C)c(O)c3C)CCN(C)CC2)c(C)c1O` was tested, and the activity, negative = inhibition was 7.08% [at 11.4 µM] (inactive). With `c1ccc2sc(C3(N4CCCCC4)CCCCC3)cc2c1` the activity, negative = inhibition was “inactive”. For `COC(=O)NC/C=C\c1nc(CC/C=C\C(=O)O[C@H]2C[C@H]3CC(=O)O[C@@H](/C=C\CC(C)C)C[C@@H]4CC[C@H](C)[C@H](C[C@@H](OC)C[C@H](C2)O3)O4)co1`, the activity, negative = inhibition was -4% [at 11.4 µM] (inactive). `O=C1CC[C@@]2(O)[C@H]3Cc4ccc(O)c5c4[C@@]2(CCN3CC2CC2)[C@@H]1O5` was tested, and the activity, negative = inhibition was “inactive”. With `CN1CCN(c2ccc3ccccc3n2)CC1` the activity, negative = inhibition was “inactive”. For `COC(=O)[C@H]1[C@@H](c2ccccc2)[C@@]2(c3ccccc3)Oc3ccccc3[C@@]1(O)[C@@H]2O`, the activity, negative = inhibition was -12.5% [at 11.4 µM] (inactive). In the case of `c1ccc2nc(N3CCNCC3)ccc2c1`, the activity, negative = inhibition is reported as “inactive”. In the case of `CNCCCc1ccccc1`, the activity, negative = inhibition is reported as “inactive”. In the case of `N[C@@]1(C(=O)O)CC[C@H](C(=O)O)C1`, the activity, negative = inhibition is reported as “inactive”. In the case of `CC(C)CNC(=S)NC1CC2CCCC(C1)N2Cc1ccco1` (stereo unspecified), the AC50 is reported as 2.82 µM (active). With `Cc1nnc2ccc(-c3cccc(C(F)(F)F)c3)nn12` the activity, negative = inhibition was “inactive”. `NCCCN1CCN(c2ccccc2)CC1` was tested, and the activity, negative = inhibition was 3.16% [at 11.4 µM] (inactive). With `Cc1ccc(N(C)C(=O)Oc2cccc3ccc(C)nc23)cc1` the AC50 was 11.2 µM (active). For `CCCn1c(C)c(C(=O)c2cccc3ccccc23)c2ccccc21`, the activity, negative = inhibition was “inactive”. With `CCCCC/C=C\C/C=C\C/C=C\C/C=C\CCCC(=O)NCC(=O)O` the activity, negative = inhibition was “inactive”. With `CCCCCC[C@H]1C(=O)O[C@H](C)[C@H](NC(=O)c2cccc(NC=O)c2O)C(=O)O[C@@H](C)[C@H]1OC(=O)CC(C)C` the activity, negative = inhibition was “inactive”. For `CCNC(=O)[C@@H]1O[C@@H](n2cnc3c(N)ncnc32)[C@@H](O)[C@H]1O`, the activity, negative = inhibition was “inactive”. With `NC[C@@H](CC(=O)O)c1ccc(Cl)cc1` the activity, negative = inhibition was “inactive”. In the case of `O=C(Oc1ccccc1)N1CCC2(CCN(Cc3ccncc3)CC2)CC1`, the AC50 is reported as 3.98 µM (active). With `O=C1/C(=C\c2ccccc2)C[C@@]2(O)[C@H]3Cc4ccc(O)c5c4[C@@]2(CCN3CC2CC2)[C@@H]1O5` the activity, negative = inhibition was “inactive”. With `O=C(Nc1ccc(Cl)cc1)Nc1nccs1` the AC50 was 17.8 µM (active). In the case of `O=C(O)c1nn(Cc2ccc(Cl)cc2Cl)c2ccccc12`, the activity, negative = inhibition is reported as “inactive”. `CCC1C(=O)OCC1Cc1cncn1C` (stereo unspecified) was tested, and the AC50 was 15.8 µM (active). `CCCN(CCC)C(=O)Cc1c(-c2ccc(Cl)cc2)nc2c(Cl)cc(Cl)cn12` was tested, and the activity, negative = inhibition was “inactive”. For `C[C@]12CC[C@H](O)C[C@@H]1CC[C@H]1[C@H]2CC[C@]2(C)C(=O)CC[C@@H]12`, the activity, negative = inhibition was “inactive”. For `CCCC(CCC)C(=O)O`, the activity, negative = inhibition was “inactive”. With `C(#CCN1CCCC1)CN1CCCC1` the activity, negative = inhibition was “inactive”. `CC(=O)Nc1ccccc1C(=O)OCc1ccc(C(=O)c2ccccc2)cc1` was tested, and the AC50 was 3.55 µM (active). With `C[C@@]12CC[C@H](O)C[C@@H]1CC[C@H]1[C@H]2CC[C@@]2(C)[C@@H](C3=CC(=O)OC3)CC[C@]12O` the activity, negative = inhibition was 6.88% [at 25.6 µM] (inactive). For `CCc1cc2c(nc1CC)CCN(CC/C(C)=N/OC)C2`, the activity, negative = inhibition was 7.8% [at 11.4 µM] (inactive). For `COC(=O)[C@@H]1c2cc3c(c(O)c2[C@@H](O)C[C@]1(C)O)C(=O)c1c(O)cc2c(c1C3=O)O[C@H]1O[C@@]2(C)[C@@H](O)[C@H](N(C)C)[C@H]1O`, the activity, negative = inhibition was -12.9% [at 11.4 µM] (inactive). In the case of `CN=C(NC#N)NCCSCc1nc[nH]c1C`, the activity, negative = inhibition is reported as “inactive”. For `C[C@]12CC[C@@H]3C(=CCc4cc(O)ccc43)[C@@H]1CCC2=O`, the activity, negative = inhibition was -19.8% [at 25.6 µM] (inactive). `c1cnc(N2CC[C@@]3(CCCNC3)C2)nc1` was tested, and the activity, negative = inhibition was “inactive”. `C[C@H](N)Cc1c[nH]c2ccc(OCc3cccs3)cc12` was tested, and the activity, negative = inhibition was “inactive”. With `CS(=N)(=O)CC[C@@H](N)C(=O)O` (stereo partly specified) the activity, negative = inhibition was “inactive”. In the case of `c1ccc(N2CCC3(CCNCC3)CC2)cc1`, the activity, negative = inhibition is reported as “inactive”. In the case of `NC(N)=NS(=O)(=O)c1ccc(N)cc1`, the activity, negative = inhibition is reported as “inactive”. For `COc1ccc(C(=O)O[C@H]2CC[C@@]3(C)[C@H]4CC[C@H]5[C@]3(C[C@]3(O)[C@H]6CN7C[C@H](C)CC[C@H]7[C@](C)(O)[C@]6(O)[C@H](O)C[C@]53O)O[C@]24O)cc1OC`, the activity, negative = inhibition was -11.3% [at 11.4 µM] (inactive). With `Cc1cc(OCC(=O)OC(C)C)c2c3c(c(=O)oc2c1)CCCC3` the AC50 was 2 µM (active). `COc1cc(C[C@H](C)N)c(OC)cc1I` was tested, and the activity, negative = inhibition was “inactive”. With `COc1c2c(cc3c1OCO3)CCN(C)C2` the activity, negative = inhibition was 20.3% [at 25.6 µM] (inactive). `COc1ccc(OC)c([C@H](O)[C@H](C)N)c1` was tested, and the activity, negative = inhibition was “inactive”. With `O=C(CN1CCCCC1)Nc1ccc(Br)cc1C(=O)c1ccccc1Cl` the AC50 was 8.91 µM (active). In the case of `Cn1ccnc1`, the activity, negative = inhibition is reported as “inactive”. `CCc1ccccc1NC(=O)NC1CC2CCC(C1)N2Cc1cccs1` (stereo unspecified) was tested, and the activity, negative = inhibition was “inactive”. `O=C(O)CS(=O)(=O)C(c1ccccc1)c1ccccc1` was tested, and the activity, negative = inhibition was -12.7% [at 11.4 µM] (inactive). `NNC(N)=O` was tested, and the activity, negative = inhibition was “inactive”. `OC(c1ccccc1)(c1ccccc1)C1CCCN1` (stereo unspecified) was tested, and the activity, negative = inhibition was “inactive”. With `O=C(O)C(O)(c1ccc(-c2ccccc2)cc1)c1ccc(-c2ccccc2)cc1` the AC50 was 3.16 µM (active). With `C[C@H]1CN(C2CCC(C#N)(c3ccc(F)cc3)CC2)CC[C@@]1(C(=O)O)c1ccccc1` (stereo partly specified) the activity, negative = inhibition was “inactive”. With `O=[N+]([O-])c1cc(O)c(O)c([N+](=O)[O-])c1` the AC50 was 0.794 µM (active). In the case of `COc1ccccc1CN1CC[C@@]2(CCCN(C(=O)Oc3ccccc3)C2)C1`, the activity, negative = inhibition is reported as “inactive”. For `CCNC(=O)O/N=C(\C)c1sc(-c2ccccc2)nc1C`, the AC50 was 8.91 µM (active). With `CCCN(CCC)[C@@H]1CCc2ccc(O)cc2C1` the activity, negative = inhibition was “inactive”. For `CC(C)(C)c1cc(C=C(C#N)C#N)cc(C(C)(C)C)c1O`, the AC50 was 0.0316 µM (active). With `CC[C@]1(OC(=O)CN)C(=O)OCc2c1cc1n(c2=O)Cc2cc3ccccc3nc2-1` the activity, negative = inhibition was 6.92% [at 11.4 µM] (inactive). With `Fc1ccc(C(OCCN2CCN(C/C=C\c3ccccc3)CC2)c2ccc(F)cc2)cc1` the AC50 was 7.94 µM (active). With `c1ccc(C[C@@H](c2ccccc2)N2CCCCC2)cc1` the activity, negative = inhibition was “inactive”. With `CCN(CC)C(=O)N[C@@H]1C[C@H]2c3cccc4[nH]cc(c34)C[C@@H]2N(C)C1` the activity, negative = inhibition was “inactive”. `CCCCN(CCCC)CCC(O)c1cc2c(Cl)cc(Cl)cc2c2cc(C(F)(F)F)ccc12` (stereo unspecified) was tested, and the activity, negative = inhibition was “inactive”.

Reference: PubChem BioAssay AID1851 (National Center for Advancing Translational Sciences (NCATS), 2009)
% is scaled to controls: 0 for no effect and ±100 for the full control effect.
